The record followed here is PubChem BioAssay (NCI).

Holding throughout (assay): NCI-60 one-dose screen, 48 h (100 = growth as untreated, 0 = no growth, -100 = all killed)
Holding throughout (details): 10 µM unless noted

In test [1] the test system is NCI-H23 lung.
Test [2] has as its system NCI-H226 lung.
Test [3] relates to HOP-62 NSCLC.
Test [4] relates to NCI-H460 lung.
Test [5] concerns HOP-92 NSCLC.
Test [6] deals with NCI-H522 lung.
Test [7] relates to A549/ATCC NSCLC.
The test system of test [8] is 786-0 renal.
Test [9] deals with COLO 205 colon.

The panel holds about 83,000 compounds, 20% with a hit somewhere; the sample as a whole holds those more often.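 Step 1: grow cells in 96-well plates. Step 2: add test compound at a single concentration. Step 3: incubate 48 h. Step 4: record percent growth.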 Values without a mark were called inactive. Activity calls are given as the source filed them. Rule for the calls: active = growth percent below 10; inactive = the rest.

For `CC(=S)Nc1ccccc1`, the growth in test [1] is 95.7%; in test [2] it was 89.3%; in [3], 82.2%; in [4], 97.3%; in test [5], 90.7%; in [6], 88.2%. The growth in test [7] was 79.6%; in test [8] it was 104%; in [9] it was 99.8%.

On to `O=S(=O)(CCN1CCOCC1)Nc1cncc(-c2ccc3ncnc(Nc4ccc(F)c(Cl)c4)c3c2)c1`, for which the growth is 74.8% in [1]; 84.8% in [2]; 40% in test [3]; 98.6% in test [4]; 13% in test [5]; 54.8% in [6]. The growth is 77.2% in test [7], 58.9% in test [8] and 64.9% in test [9].

In the case of `FC(F)(F)c1cn(CCN2CCOCC2)c2ncnc(Cl)c12`, the growth is 66.1% in [1]; 101% in test [2]; 55.9% in [3]; 84.3% in [4]; -62.3% (active) in test [5]; 20.5% in [6]. In addition, the figures for the growth in test [7], in test [8] and in test [9] were 94.5%, 113% and 76.5%, respectively.

Regarding `O=C(Nc1ccc(-n2ccc3c(NC(=O)c4ccccc4)ncnc32)cc1)Nc1cccc(Cl)c1Cl`, the growth was -13.7% (active) in [1]; -37.6% (active) in [2]; -32% (active) in test [3]; -48.4% (active) in test [4]; -21.1% (active) in test [5]; -31.6% (active) in test [6]. The growth is -69.6% (active) in test [7], 6.42% (active) in [8] and 15.9% in test [9].

Take `COc1ccc(-c2coc3c(CO)c(O)ccc3c2=O)cc1`: the growth in test [1] was 79.5%; in test [2] it was 61.7%; in [3], 53%; in [4], 32.7%; in test [5] it was 55.8%; in test [6] it was 67.2%. For the same compound, the results for the growth in [7], in test [8] and in test [9] were 90.5%, 90.3% and 115%, respectively.

For `COc1cc2c(cc1OCCCCC(=O)Nc1ccc(-c3nc4ccccc4s3)cc1)N=C[C@@H]1CCCN1C2=O`, the growth in [1] is -11.4% (active); in test [2], -43.7% (active); in test [3], -2.65% (active); in [4] it was -19.5% (active); in test [5] it was -53% (active); in [6] it was -54% (active). The growth is -42.2% (active) in test [7], -6.44% (active) in test [8] and -60.5% (active) in test [9].

Consider `COc1ccc2c(c1)nnc1c3cccnc3[nH]c21`, for which the growth in test [1] is 25.5%; in test [2] it was 19.7%; in [3], 6.44% (active); in test [4], -49.4% (active); in test [5] it was -36.5% (active); in test [6] it was -34.4% (active). The growth was 40.8% in test [7], -37.2% (active) in test [8] and -62.3% (active) in [9].
